Results as given in the supplement of paper PMC4840960.
Structures can show the parent of a compound that is named as a salt. ± gives the standard deviation of the averaged measurements.

Legend:
[1] = system: E18 rat cortical neuron-glia co-culture; test: fiber score / MBP score (myelination specific beyond OL differentiation) (ratio); higher = more myelination-specific MBP alignment; settings: treatment time: 8 days (DIV5-DIV13)
Method in brief: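 The measure is the ratio of fiber score to MBP score, where fiber score is continuous MBP fiber length per Olig2+ nucleus and MBP score is thresholded MBP area × intensity per Olig2+ nucleus. Primary E18 rat cortical co-cultures received library compounds at 1 or 5 µM in myelination medium from DIV5 to DIV13, then were fixed in 4 % paraformaldehyde and stained for MBP, Olig2 and DAPI before analysis of four 10X fields per well in duplicate wells.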

[2] = system: E18 rat cortical neuron-glia co-culture; test: myelination (MBP fiber length per Olig2+ nucleus), % of 1 µM DAPT response (DMSO = 0) (% of DAPT); higher = more myelination, active = 50 or more; settings: treatment time: 8 days (DIV5-DIV13)
Method in brief: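 The myelination value was the continuous straight MBP fiber length per Olig2+ nucleus, scaled between 0.1 % DMSO (0) and a 1 µM positive control (100). It was measured in primary E18 rat cortical co-cultures treated with library compounds at 1 or 5 µM in myelination medium from DIV5 through DIV13. Cells were fixed in 4 % paraformaldehyde and stained for MBP, Olig2 and DAPI, and four 10X fields per well were imaged in duplicate wells.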

Row | Structure (SMILES) | fiber score / MBP score ([1]; 1 µM) | fiber score / MBP score ([1]; 5 µM) | myelination ([2]; 1 µM) | myelination ([2]; 5 µM)
1 | COc1ccc2c(c1)[C@]13CCCC[C@@H]1[C@H](C2)N(C)CC3 [Dextromethorphan] | 1.19 | 0.893 | 5.05 (inactive) | 1.54 (inactive)
2 | CCN(C(C)=O)c1cccc(-c2ccnc3c(C#N)cnn23)c1 [Zaleplon] | 0.794 | 1.2 | -13.6 (inactive) | 16 (inactive)
3 | O[C@@H]1CCCC[C@H]1N1CCC(c2ccccc2)CC1 (racemic) [Vesamicol] | 0.528 | 0.361 | -34.6 (inactive) | -46 (inactive)
4 | CCC(C(N)=O)N1CCCC1=O (stereo unspecified) [Etiracetam] | 0.904 | 0.739 | -28.6 (inactive) | -27.5 (inactive)
5 | CNCC(O)c1ccc(O)cc1 (stereo unspecified) [Synephrine] | 0.822 | 0.702 | -6.47 (inactive) | -10.5 (inactive)
6 | CN1[C@@H]2C[C@@H](OC(=O)[C@H](CO)c3ccccc3)C[C@H]1[C@@H]1O[C@@H]12 [Scopolamine hydrobromide] | 0.649 | 0.821 | -49.5 (inactive) | -31.2 (inactive)
7 | C#CCN(C)[C@H](C)Cc1ccccc1 [Selegiline] | 0.779 ± 0.13 | 1.02 ± 0.14 | -16 (inactive) | -0.224 (inactive)
8 | COc1ccc(C(CN(C)C)C2(O)CCCCC2)cc1 (stereo unspecified) [Venlafaxine] | 0.576 | 1.02 | -11.7 (inactive) | -3.31 (inactive)
9 | CC[C@]1(O)CC[C@H]2[C@@H]3CCC4=CCCC[C@@H]4[C@H]3CC[C@@]21C [Ethylestrenol] | 0.661 | 1.72 | -13.8 (inactive) | 204 (active)
